Data from PubChem BioAssay (NCI).
About 83,000 compounds went through this panel and 20% of them were active in at least one assay; those are over-represented in the sample as a whole.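 Cells were grown in 96-well plates and exposed to the test compound at a single concentration for 48 hours; results are reported as percent growth, with values below 10 considered active.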 Calls of active or inactive are those of the source.

Assays:
Assay in all cases: NCI-60 one-dose screen, 48 h (100 = growth as untreated, 0 = no growth, -100 = all killed)
Conditions in all cases: 10 µM unless noted
NCI-H23 lung = system: NCI-H23 lung
NCI-H226 lung = system: NCI-H226 lung
HOP-62 NSCLC = system: HOP-62 NSCLC
NCI-H460 lung = system: NCI-H460 lung
HOP-92 NSCLC = system: HOP-92 NSCLC
NCI-H522 lung = system: NCI-H522 lung
A549/ATCC NSCLC = system: A549/ATCC NSCLC
786-0 renal = system: 786-0 renal
COLO 205 colon = system: COLO 205 colon
NCI-H322M lung = system: NCI-H322M lung

Measured: growth

O=C(N=c1oc2ccccc2cc1-c1cc2ccccc2[nH]1)c1ccc(Cl)cc1
inactive: NCI-H23 lung 29.4% | NCI-H226 lung 84.6% | HOP-62 NSCLC 63.1% | NCI-H460 lung 77.2% | HOP-92 NSCLC 24% | NCI-H522 lung 14.2% | A549/ATCC NSCLC 51.3% | 786-0 renal 70.7% | COLO 205 colon 69.7%

CC(C)(C)c1ccc(/C=C/C(=O)Nc2ccc(O)cc2)cc1
inactive: NCI-H23 lung 80.9% | NCI-H226 lung 65% | HOP-62 NSCLC 52.2% | NCI-H460 lung 46.9% | HOP-92 NSCLC 106% | NCI-H522 lung 26.4% | A549/ATCC NSCLC 64.6% | 786-0 renal 69.1% | COLO 205 colon 73.6%

O=c1c2c3c(sc2nc(N/N=C/c2ccc(Br)cc2)n1Cc1ccccc1)CCCC3
inactive: NCI-H23 lung 68.2% | NCI-H226 lung 79.6% | HOP-62 NSCLC 65.6% | NCI-H460 lung 69.4% | HOP-92 NSCLC 57.8% | NCI-H522 lung 61.2% | A549/ATCC NSCLC 74.8% | 786-0 renal 56.7% | COLO 205 colon 75.4%

COc1cccc(/C=C/C(=O)c2c(C)nc3ccccc3c2/C=C/c2ccc(C)cc2)c1OC
inactive: NCI-H23 lung 49.7% | NCI-H226 lung 62.8% | HOP-62 NSCLC 70% | NCI-H460 lung 26.1% | HOP-92 NSCLC 76.4% | NCI-H522 lung 50.5% | A549/ATCC NSCLC 94.3% | 786-0 renal 74.5% | COLO 205 colon 80.6%

CCCCCCCCCCCCCCCCCC1=NCCN1CCOC1=C(Cl)C(=O)c2ccccc2C1=O
inactive: NCI-H23 lung 79.4% | NCI-H226 lung 100% | HOP-62 NSCLC 82.6% | NCI-H460 lung 98.3% | HOP-92 NSCLC 46.4% | NCI-H522 lung 13.8% | A549/ATCC NSCLC 95.3% | 786-0 renal 98.3% | COLO 205 colon 41.2%

Cc1nc2ccccc2n1CC1NC(=O)NC1=O (stereo unspecified)
inactive: NCI-H23 lung 102% | NCI-H226 lung 98.4% | HOP-62 NSCLC 93.3% | NCI-H460 lung 107% | HOP-92 NSCLC 115% | NCI-H522 lung 94.9% | A549/ATCC NSCLC 98.3% | 786-0 renal 101% | COLO 205 colon 108%

N=c1sc(Cc2ccc(Cl)cc2)cn1CC(=O)c1ccc(F)cc1
inactive: NCI-H23 lung 82.4% | NCI-H226 lung 83% | NCI-H322M lung 76.4% | HOP-62 NSCLC 102% | NCI-H460 lung 33.7% | NCI-H522 lung 63.5% | A549/ATCC NSCLC 66.7% | 786-0 renal 86.5% | COLO 205 colon 145%

CCN1CCN(c2nc(C)cc(NCc3cc(Nc4ccnc5cc(Cl)ccc45)ccc3F)n2)CC1
active: NCI-H460 lung -12.6% | NCI-H522 lung -14.8% | 786-0 renal -51.2% | COLO 205 colon -56.4%
inactive: NCI-H23 lung 46.5% | NCI-H226 lung 69.1% | NCI-H322M lung 50.5% | HOP-62 NSCLC 12% | A549/ATCC NSCLC 28%

C=C(C)[C@@H]1CC=C2c3sc(-c4ccc(C)cc4)nc3C[C@@H](C)[C@]2(C)C1
inactive: NCI-H23 lung 112% | NCI-H226 lung 101% | HOP-62 NSCLC 102% | NCI-H460 lung 114% | HOP-92 NSCLC 103% | NCI-H522 lung 95.7% | A549/ATCC NSCLC 95.3% | 786-0 renal 109% | COLO 205 colon 108%

COc1ccccc1CNCCCN1C(=O)c2ccc3c4c(ccc(c24)C1=O)C(=O)N(CCCNCCCCN)C3=O
active: NCI-H23 lung -38.6% | NCI-H226 lung -56.5% | HOP-62 NSCLC -31% | NCI-H460 lung -46.2% | HOP-92 NSCLC -16% | NCI-H522 lung -84% | A549/ATCC NSCLC -65% | 786-0 renal 0.16% | COLO 205 colon -81.5%

COc1cc2c(cc1-c1c(C)noc1C)ncc1nc(C3CCCCC3)n(C3CCC(OC(F)F)CC3)c12 (stereo unspecified)
active: HOP-92 NSCLC 1.82% | NCI-H522 lung -12.2% | COLO 205 colon 1.16%
inactive: NCI-H23 lung 40.8% | NCI-H226 lung 62.2% | HOP-62 NSCLC 38.3% | NCI-H460 lung 37.3% | A549/ATCC NSCLC 25.3% | 786-0 renal 41.4%

COc1ccc(NC(=O)c2nc(-c3cc(OC)c(OC)c(OC)c3)n(-c3cccc4ccccc34)n2)cc1OC
inactive: NCI-H226 lung 44.9% | NCI-H322M lung 44.8% | HOP-62 NSCLC 42.1% | NCI-H460 lung 49.6% | HOP-92 NSCLC 46.4% | NCI-H522 lung 21.8% | A549/ATCC NSCLC 50.6% | 786-0 renal 31.8% | COLO 205 colon 37.1%

CCOC(=O)c1csc(NC(=O)COc2cccc(/C=C3\Oc4cc(OC)ccc4C3=O)c2)n1
inactive: NCI-H226 lung 89.5% | HOP-62 NSCLC 125% | NCI-H460 lung 107% | HOP-92 NSCLC 62.6% | NCI-H522 lung 49.8% | A549/ATCC NSCLC 94% | 786-0 renal 110% | COLO 205 colon 110%
